Drawing on PubChem BioAssay AID504766 (The Scripps Research Institute Molecular Screening Center, 2011), this text covers inhibition for 90 molecules.

Values joined by “and” are separate entries in the source; they are usually repeats but may differ in a detail not shown here. Equal values may be shown once. Screen size: about 340,000 compounds; about 3,400 (1%) were called active. For the sample, actives were picked, then their nearest neighbours and some compounds at random. A number with no mark means an inactive call.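 Rule for the calls: active = inhibition above the mean over all tested compounds plus 3 SD (cut at about 4.2% in these data); inactive = the rest.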

This assay deals with Nuclear receptor subfamily 0 group B member 1 (Homo sapiens) (UniProt P51843). In words: DAX1 (NR0B1) inhibitors, primary screen, cell-based, HEK293, Gal4-DAX1, luciferase luminescence (AID 504766).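 Note: 0% = DAX1-transfected cells with DMSO and 100% = empty-vector control cells with DMSO; inhibition shows as a rise in luminescence from relieved DAX1 repression.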 The note with it: HEK293 Gal4-DAX1 luciferase reporter, at 6.75 µM, active compounds read high. For orientation: Reporter assays use an easily measured gene product as a stand-in for the process of interest.
Sequence of Nuclear receptor subfamily 0 group B member 1 (Homo sapiens) (P51843 207-470 limits assumed): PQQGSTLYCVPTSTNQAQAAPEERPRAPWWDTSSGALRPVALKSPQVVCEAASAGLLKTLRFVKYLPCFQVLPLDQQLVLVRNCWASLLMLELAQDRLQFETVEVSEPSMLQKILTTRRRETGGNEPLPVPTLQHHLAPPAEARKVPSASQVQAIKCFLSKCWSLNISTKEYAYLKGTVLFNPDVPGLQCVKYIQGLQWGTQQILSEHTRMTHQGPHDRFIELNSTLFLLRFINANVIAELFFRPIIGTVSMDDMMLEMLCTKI
In general, inhibition refers to the drop in the measured response relative to a control, in per cent. `Cc1nonc1NC(=O)CSc1nc2ccccc2cc1C#N`: the inhibition is 2.09%.

For the molecule `Oc1ccc(-c2cccc(-c3ccc(O)cc3)c2)cc1`, the inhibition was 2.72%.

With `O=C1CCC(C(=O)OCC(=O)Nc2ccc(OC(F)F)cc2)=NN1`, the inhibition is 0.5%.

As to `Cn1c(CSCC(=O)Nc2ccccc2)nnc1SCc1ccccc1`, the inhibition is -0.77%.

In the case of `CC1CN(C(=O)c2cccc(NS(=O)(=O)c3ccc(Br)cc3)c2)CC(C)O1` (stereo not given), the inhibition was 0.52%.

On to `O=C(Nc1ccc(N2CCOCC2)cc1)c1ccc2c(c1)OCO2`, for which the inhibition is 1.98%.

On to `Cn1c(=O)n(C)c2cc(C(=O)Nc3ccc(Br)cc3)ccc21`, for which the inhibition was 4.79% (active).

In the case of `COc1ccc(-n2c(-c3ccc(Cl)cc3)n[nH]c2=S)c(OC)c1`, the inhibition is 0.25%.

As to `Cc1cccc(OCC(=O)Nc2ccc(C(=O)O)cc2NC(=O)COc2cccc(C)c2)c1`, the inhibition is 0.91%.

Turning to `O=C(O)c1ccccc1Cc1ccc(F)c2ccccc12`, the inhibition is 1.12%.

As to `N#Cc1c(NC(=O)C2CCCO2)sc2c1CCCCC2` (stereo not given), the inhibition is 4.7% (active).

Turning to `C#CCN(C[C@H]1[C@H](OC(=O)NC2CCCC2)[C@H](OC(=O)NC2CCCC2)C[C@H]2C(=O)N(c3ccccc3)C(=O)[C@@H]12)S(=O)(=O)c1ccc(C)cc1`, the inhibition is -0.02%.

`CC(=O)c1ccc(OCC(=O)N(C)C2CCS(=O)(=O)C2)cc1` (stereo not given): the inhibition is -0.31%.

As to `Cc1[nH]c2ccccc2c1C(=O)C(=O)NCc1nnnn1-c1cccc(F)c1`, the inhibition was -0.63%.

Turning to `COc1ccc(NC(=O)CN2C(=O)CSc3ccc(S(=O)(=O)N4CCC(C)CC4)cc32)cc1`, the inhibition was -0.82%.

As for `CN1CCN(c2nc(Nc3ccc(O)cc3)nc3ccccc23)CC1`, the inhibition was 0.71%.

Regarding `O=C(COC(=O)c1cncc(Br)c1)Nc1ccc(S(=O)(=O)N2CCOCC2)cc1`, the inhibition was 1.32%.

In the case of `COc1ccc(CN2C(=O)C(CC(=O)NCCCCc3ccccc3)CC(C(=O)N3CCOCC3)=C2C)cc1` (stereo not given), the inhibition is -0.84%.

Take `O=NN(CCCl)C(=O)NCCc1cccc[n+]1[O-]`: the inhibition was 0.77%.

Regarding `CN(C)/C=C(/C(=O)c1ccc(Cl)cc1)S(=O)(=O)c1ccccc1`, the inhibition was -0.69%.

On to `NS(=O)(=O)c1ccccc1NC(=O)c1c(O)c2ccccc2[nH]c1=O`, for which the inhibition was 4.59% (active).

For `CC12C(=O)N(n3cnnc3)C(=O)C1C1C=CC2C1` (stereo not given), the inhibition is 5.77% (active).

For `CCN(CC)C(=O)C1=C(C)N(Cc2ccc(F)cc2)C(=O)C(CC(=O)NCc2cccc3ccccc23)C1` (stereo not given), the inhibition was -0.64%.

For `Cc1ccccc1-c1ccc2c(c1)O[C@@H](CN(C)Cc1ccc(C(=O)O)cc1)[C@@H](C)CN([C@H](C)CO)S2(=O)=O`, the inhibition was -0.49%.

As to `Cc1ccc(C(=O)NC(C)C(c2cccs2)N2CCOCC2)cc1C` (stereo not given), the inhibition was 0.43%.

Turning to `CN1OC[C@@H]2CN(C(=O)c3ccc(-c4ccccc4)cc3)[C@H](c3ccc(-c4cccc(F)c4)cc3)C[C@@H]21`, the inhibition was -0.68%.

Turning to `C[C@H]1CN([C@@H](C)CO)C(=O)c2cc(-c3ccccc3F)cnc2O[C@H]1CN(C)C(=O)C1CCOCC1`, the inhibition is 1.09%.

Turning to `Cc1nc2ccccn2c(=O)c1NC(=O)c1ccc(Br)o1`, the inhibition is 1.03%.

With `C[C@H]1Cn2cnc(C(=O)N[C@@H](Cc3c[nH]c4ccccc34)C(=O)OC(C)(C)C)c2C(=O)N1`, the inhibition is 0.77%.

Turning to `COc1ccc(/C=C(/NC(=O)c2ccco2)C(=O)Nc2ccc(C(C)=O)cc2)cc1`, the inhibition is 4.81% (active).

Consider `O=C1OCCC1=COCCCCOC=C1CCOC1=O`, for which the inhibition is -0.66%.

On to `O=C(CSc1nc2ccccc2s1)Nc1ccc(C(=O)O)cc1`, for which the inhibition is 4.73% (active).

For `CC1CC(=NNC(=O)C2COc3ccccc3O2)CC(C)(C)C1` (stereo not given), the inhibition is 0.05%.

In the case of `CC(C)=NN1C(=O)c2ccccc2NC1(C)C`, the inhibition is 5.58% (active).

With `Cc1cc(C)cc(C(=O)NC(=S)Nc2ccc3[nH]c(=O)[nH]c3c2)c1`, the inhibition was -1.15%.

As to `C[C@H]1CN([C@@H](C)CO)C(=O)CCCn2cc(nn2)CO[C@@H]1CN(C)S(=O)(=O)c1cccs1`, the inhibition is -0.09%.

For `O=C1[C@H]2[C@@H](c3ccc(C(F)(F)F)cc3)N[C@]3(CCCN(Cc4ccc(Br)cc4)C3=O)[C@H]2C(=O)N1Cc1ccccc1`, the inhibition is -0.81%.

Turning to `O=C(Nc1ncccc1O)c1ccc(S(=O)(=O)N2CCCCCC2)cc1`, the inhibition is 1.6%.

Turning to `NC1=CC(=O)C(=O)c2cccnc21`, the inhibition was -3.86%.

As to `CCCc1ccc(S(=O)(=O)N2CCN(C(=O)c3cc(C)on3)CC2)cc1`, the inhibition is -0.87%.

On to `COc1ccc(NC(=O)NCc2ccc3c(c2)OCO3)c(OC)c1`, for which the inhibition is 0.03%.

In the case of `Cc1ccccc1NC(=O)Cc1nc(COC(=O)C(C)(C)Oc2ccc(Cl)cc2)cs1`, the inhibition is -0.05%.

Turning to `COc1ccc(CNC(=O)C2CCC(CNc3c(N4CCOCC4)c(=O)c3=O)CC2)cc1` (stereo not given), the inhibition was -0.15% and -0.24%.

On to `CN1CCN(/N=C/c2ccc(-c3ccc([N+](=O)[O-])cc3)o2)CC1`, for which the inhibition was 4.57% (active).

On to `COc1ccc(S(=O)(=O)N2CCC(C(=O)NCCC(=O)NCCc3cccc(F)c3)CC2)cc1`, for which the inhibition was 0.25%.

Regarding `Cc1ccc(CN(C)C[C@@H]2OCc3cnnn3CCCC(=O)N([C@@H](C)CO)C[C@H]2C)cc1`, the inhibition was 0.34%.

For `O=C(Nc1ccccc1F)c1ccc2c(c1)OCO2`, the inhibition was 4.59% (active).

In the case of `CC(C)(C)NC(=O)c1cc(NC(=O)c2ccco2)cc(NC(=O)c2ccco2)c1`, the inhibition was -1.82%.

`COc1cc(C(=O)OCCCN2CCOCC2)cc(OC)c1OC`: the inhibition is 0.71%.

Consider `CCn1c(SCC(=O)NC2CCCC2)nnc1-c1ccoc1C`, for which the inhibition was 4.45% (active).

As to `CCOc1ccc2cc(C#N)c(SCC(=O)OC)nc2c1`, the inhibition was 4.25% (active).

Consider `COc1ccccc1N1CCN(C(=O)C(=O)N/N=C/c2ccccc2F)CC1`, for which the inhibition is -0.62%.

In the case of `O=C(C1CCCO1)N1CCN(C(=O)C23CC4CC(CC(C4)C2)C3)CC1` (stereo not given), the inhibition is -0.78%.

In the case of `COc1ccccc1N1CCN(/N=C/c2ccc(O)cc2O)CC1`, the inhibition was 5.15% (active).

Consider `Cc1ccc(NC(=O)Cn2sc3ccccc3c2=O)cc1`, for which the inhibition is 2.09%.

On to `COC(=O)c1sccc1NC(=O)c1ccc(Cl)cc1`, for which the inhibition is 0.77%.

`CC(C)Sc1ncnc2c1cnn2-c1ccccc1`: the inhibition was 6.85% (active).

On to `COC(=O)C[C@H]1C[C@@H]2c3cc(N(C)C)ccc3O[C@@H]2[C@H](CO)O1`, for which the inhibition is 1.14%.

Consider `COc1ccc(C(=O)OCC(=O)NCCCc2ccccc2)cc1OC`, for which the inhibition was -0.04%.

As for `CC(C#N)(NC(=O)CN1CCN(S(=O)(=O)c2cc(C(F)(F)F)ccc2Cl)CC1)C1CC1` (stereo not given), the inhibition was 4.49% (active).

Turning to `c1ccc(Cn2nnc3c(NCC4CC4)ncnc32)cc1`, the inhibition was 1.59%.

With `O=C(Nc1cccc(F)c1)N1C2CCC1CC(O)(c1cccnc1)C2` (stereo not given), the inhibition was 0.14%.

For the molecule `CC(=O)Nc1cccc(-c2csc(Nc3cccc(C)n3)n2)c1`, the inhibition is 4.29% (active).

In the case of `COc1ccc2nc(-c3ccccn3)ccc2c1`, the inhibition is -0.26%.

For `O=C(CCCN1C(=O)C(c2ccccc2)Oc2cccnc21)Nc1ccccc1Br` (stereo not given), the inhibition was 0.05%.

Take `CNC(=O)C1CN(C(=O)c2cccc(S(=O)(=O)N3CCc4ccccc43)c2)c2ccccc2O1` (stereo not given): the inhibition was -2.16%.

Regarding `CCN(CC)C(=O)C1=C(C)N(Cc2ccc(OC)cc2)C(=O)C(CC(=O)NCCCCc2ccccc2)C1` (stereo not given), the inhibition was -0.34%.

As to `COc1ccc(C(=O)NC2CC(C)(C)NC(C)(C)C2)cc1OC`, the inhibition is 0.53%.

With `CN(c1ccccc1)S(=O)(=O)c1ccc(C(=O)NCc2cccnc2)cc1`, the inhibition is -0.1%.

With `C[C@H](CO)N1C[C@H](C)[C@@H](CN(C)S(=O)(=O)c2ccc(Oc3ccccc3)cc2)OCc2cn(nn2)CCCC1=O`, the inhibition was 0.27%.

On to `COc1cc2sc(C)nc2cc1C`, for which the inhibition is -1.73%.

Consider `C[C@H]1CN([C@@H](C)CO)C(=O)CCCn2cc(nn2)CO[C@@H]1CN(C)S(=O)(=O)c1ccc(-n2cccn2)cc1`, for which the inhibition is 2.41%.

`Cc1ccc(S(=O)(=O)N2CCN(C(=O)CCC(=O)NC3CCCc4ccccc43)CC2)cc1` (stereo not given): the inhibition is 4.27% (active).

On to `O=C(OCC(=O)N1CCCCCC1)c1cccc(Cl)c1Cl`, for which the inhibition was 3.82%.

As to `O=C(O)C1CCCN1c1nc(Cl)ccc1[N+](=O)[O-]` (stereo not given), the inhibition was -0.69%.

Consider `CC1(C)C2CCC1(C)C(OC(=O)CCn1ccnc1)C2` (stereo not given), for which the inhibition was 0.23%.

As for `Cc1csc(SCC(=O)Nc2ccc(C)c(S(=O)(=O)N(C)C)c2)n1`, the inhibition is 0.09%.

For `CCSc1nc2sc3c(c2c(=O)n1-c1ccc(C)cc1)CCN(C)C3`, the inhibition is 0.31%.

Consider `Cc1ccc(S(=O)(=O)NCCSc2ccccc2)cc1[N+](=O)[O-]`, for which the inhibition is -0.31%.

Turning to `CC(C)NC(=S)NN=C1CCCCCCCCCCC1`, the inhibition was -0.27%.

Consider `COCC1CCCCN1C(=O)c1cc(COc2ccc(C)c(C)c2)on1` (stereo not given), for which the inhibition was 2.51%.

On to `COc1ccc(/C=C2\SC(=N)N(c3ccc(F)cc3)C2=O)cc1`, for which the inhibition is -0.7%.

As to `Clc1ccc(-c2cc(COc3ccccc3)no2)cc1Cl`, the inhibition is 0.18%.

For the molecule `COC(=O)C1C(=O)c2c([nH]c(C(=O)OCCSC)c2C)CC1C` (stereo not given), the inhibition is 5.56% (active).

As for `Cc1ccc(Cc2c(-c3ccccc3)nc3ccc(Cl)cn23)cc1`, the inhibition was -0.15%.

Take `O=C(c1cccc(F)c1)N1CCC(O)(c2cccnc2)CC1`: the inhibition is 1.7%.

Regarding `O=C(CN1CCN(S(=O)(=O)c2cc(Cl)ccc2Cl)CC1)c1ccc(O)c(O)c1`, the inhibition is 0.26%.

On to `O=C(CN1C(=O)NC2(CCc3ccccc32)C1=O)NC1CCCCC1` (stereo not given), for which the inhibition is -0.26%.

As to `O=C(CSc1nnc2ccc(-c3ccncc3)nn12)N1CCCCC1`, the inhibition is 4.62% (active).

Consider `COc1ccc(OC)c(-n2c(-c3ccn[nH]3)n[nH]c2=S)c1`, for which the inhibition was 4.83% (active).
